A selection: hits, their analogues and other compounds. The true share with any hit is near 21%.
DRD3 agonist: qHTS of D3 Dopamine Receptor Agonist: qHTS; D(3) dopamine receptor (Homo sapiens), P35462; D3R DiscoveRx beta-arrestin cells, luminescence, 90 min; max activation, %; actives 0.58% (n = 410,000); AID 652048, 2013; in the data active = max activation above about 30%; note: 0% is about no effect
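Agonist-mode cell screen: cells plated at 1500/well and incubated overnight at 37 °C, then exposed to library compounds for 90 min at 37 °C. Detection reagent was added for 30–60 min at room temperature, and luminescence was read.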
ClpP mod: qHTS Assay for Activators of ClpP; actives 1.9% (n = 340,000); AID 651965, 2013; Potency, µM (doses to about 57.5 µM), for the others: top-dose activity change, negative = active; purified B. subtilis ClpP, FRET peptide cleavage, 20 min; ATP-dependent Clp protease proteolytic subunit (Bacillus subtilis (strain 168)), P80244; active = well fitted falling curve with a large enough effect; inconclusive = small, poorly fitted or top-dose-only effect; inactive = no such curve, though single readings can be large or run the other way; note: potency is the fitted concentration of half-maximal effect; the source files actives as falling curves though it sought activators and does not explain the sign; nearly all actives have a fitted effect of over 65% in size
Target sequence (P80244 whole entry, looked up): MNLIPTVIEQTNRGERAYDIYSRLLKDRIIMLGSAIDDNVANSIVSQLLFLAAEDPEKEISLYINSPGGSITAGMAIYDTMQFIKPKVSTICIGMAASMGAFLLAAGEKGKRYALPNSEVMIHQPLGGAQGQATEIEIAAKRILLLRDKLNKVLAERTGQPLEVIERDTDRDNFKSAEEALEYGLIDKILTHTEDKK
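ClpP 10 microg/mL final, pH 8 Tris/KCl buffer with BSA, glycerol, Tween-20; compound pinned in; FRET-FV substrate; RT 20 min; Ex320/Em430; ΔFRET vs ADEP 5.8 microM, DMSO, no enzyme.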
TDP1 cell noCPT: qHTS for Inhibitors of human tyrosyl-DNA phosphodiesterase 1 (TDP1): qHTS in cells in absence of CPT; actives 15% (n = 420,000); Potency, µM (series often up to 46.2 µM), for the others: at the top dose activity change, negative = growth inhibition, most hits filed as inhibitors; DT40 Tdp1-/- hTDP1 cells, no CPT, ATP luminescence, 48 h; note: potency is the fitted concentration of half-maximal effect; % is set by controls: 0 for no effect and ±100 for the full control effect; nearly all actives have a fitted effect of over 55% in size
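A cellular qHTS used chicken DT40 cells lacking endogenous Tdp1 but carrying stably transfected human TDP1. Compounds were applied without camptothecin, and cell growth kinetics were judged by ATP-dependent luminescence after ≥48 hr.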
TDP1 cell CPT: qHTS for Inhibitors of human tyrosyl-DNA phosphodiesterase 1 (TDP1): qHTS in cells in presence of CPT; chicken DT40 Tdp1-/-;hTDP1 cells + 20 nM CPT, ATP luminescence, 48 h; Potency, µM (titrated, usually from 46.2 µM), without a hit: top-dose activity change, negative = growth inhibition, actives largely listed as inhibitors; actives 12% (n = 420,000); note: potency is the fitted concentration of half-maximal effect; % is set by controls: 0 for no effect and ±100 for the full control effect; nearly all actives have a fitted effect of over 55% in size
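Cell growth measured by CellTiter-Glo luminescence after a minimum 48 h, 37 C compound exposure with 20 nM CPT in Tdp1-knockout DT40 cells stably expressing hTDP1, seeded 400/well; qHTS titration format.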
IL-1B inflam inh: qHTS for Inhibitors of Inflammasome Signaling: IL-1-beta AlphaLISA Primary Screen | THP-1 LPS/ATP IL-1B secretion, AlphaLISA, 16 h; active compounds read low | activity change, % at 57.5 µM | actives 4.7% (n = 360,000); in the data active = activity change below about -50%; inconclusive = mostly about -30% to -49%; note: % is set by controls: 0 for no effect and ±100 for the full control effect
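Secreted IL-1B measured by AlphaLISA bead assay after 16 h compound exposure of THP-1 cells; compounds (final up to 57.5 uM) added 1 h before LPS (250 ng/mL) and ATP (1.25 mM) stimulation; lower signal means less secretion.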
DRD3 antagonist: qHTS of D3 Dopamine Receptor Antagonist: qHTS; actives 2.5% (n = 360,000); D3R cells, DiscoveRx beta-arrestin luminescence, antagonist mode; active compounds read low; D(3) dopamine receptor (Homo sapiens), P35462; AID 652054, 2013; max response, negative = inhibition, %; in the data active = max response below about -50%; inconclusive = no clear call, values can overlap the other calls; note: % is set by controls: 0 for no effect and ±100 for the full control effect
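Cells plated overnight at 1500 cells/well, then exposed to library compounds with dopamine controls for 90 minutes at 37 degrees C. DiscoveRx reagent added for 30–60 minutes at room temperature; luminescence read, quantitative HTS format.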
Starred values were filed as active, the others as inactive. Unless noted, calls come from the whole dose curve; as a rule, active = well fitted inhibition curve with a large enough effect; inconclusive = small, poorly fitted or top-dose-only effect; inactive = flat fitted curve, though single readings scatter.

Screening Cc1cc(O)cc2c1C1CCC3(C)C(=O)CCC3C1C=C2 (centres undefined) returned DRD3 agonist -17, TDP1 cell noCPT inconclusive, TDP1 cell CPT inconclusive, IL-1B inflam inh inconclusive and DRD3 antagonist 17.
CCc1ccc(OCC(=O)N(Cc2ccco2)Cc2ccccc2Cl)cc1 was read as DRD3 agonist -4, ClpP mod 2%, TDP1 cell noCPT 13µM* and TDP1 cell CPT inconclusive.
`O=S(=O)(NNc1cccc(Cl)n1)c1ccc(Cl)cc1` gave DRD3 agonist -9, ClpP mod -4%, TDP1 cell noCPT -2%, TDP1 cell CPT -23%, IL-1B inflam inh 26 and DRD3 antagonist -17.
C=Cn1ccnc1P(=S)(c1ccc2c(c1)c1ccccc1n2CC)c1nccn1C=C was read as DRD3 agonist -7, ClpP mod -23%, TDP1 cell noCPT inconclusive, TDP1 cell CPT 29µM*, IL-1B inflam inh inconclusive and DRD3 antagonist -13.
Screening CCc1ccc(CNC(=O)c2ccc(NC(=O)C3=CSCCO3)cc2)cc1 returned DRD3 agonist 20, ClpP mod -3%, TDP1 cell noCPT -2%, TDP1 cell CPT -2%, IL-1B inflam inh -11 and DRD3 antagonist -4.
`Cc1nc(C(=O)Nc2ccc(Cl)cc2Cl)nn1-c1cc(OC(C)C)c(Cl)cc1Cl` gave DRD3 agonist 0, ClpP mod 28µM*, TDP1 cell noCPT inconclusive, TDP1 cell CPT inconclusive, IL-1B inflam inh 0 and DRD3 antagonist -5.
`CN(Cc1ccccc1)C(=O)CCCn1c(=O)c2cccn2c2cccnc21` gave DRD3 agonist -14, ClpP mod 4%, TDP1 cell noCPT -16%, TDP1 cell CPT -28%, IL-1B inflam inh -27 and DRD3 antagonist -20.
For COC(=O)c1cc(Br)c(=O)n(CCC2=CCCCC2)c1 the results were DRD3 agonist -4, ClpP mod 0%, TDP1 cell noCPT inconclusive, TDP1 cell CPT 21µM*, IL-1B inflam inh 17 and DRD3 antagonist 0.
Cc1ccc2nc(/C(C#N)=C\c3ccc(Oc4ccc(C(F)(F)F)cc4[N+](=O)[O-])cc3)[nH]c2c1 was read as DRD3 agonist -6, ClpP mod -4%, TDP1 cell noCPT 10µM*, TDP1 cell CPT inconclusive, IL-1B inflam inh 1 and DRD3 antagonist inconclusive.
`COc1ccc(S(=O)(=O)N2CCN(c3ccc(C)cc3C)CC2)cc1OC` gave DRD3 agonist -4, ClpP mod -2%, TDP1 cell noCPT inconclusive, TDP1 cell CPT 21µM*, IL-1B inflam inh 10 and DRD3 antagonist -11.
`CC[C@]1(C(=O)OC)[C@H]2C(=O)N(C)C(=O)[C@H]2[C@H]2CN(C)C(=NC)N21` gave DRD3 agonist -21, ClpP mod -1%, TDP1 cell noCPT -2%, TDP1 cell CPT -14%, IL-1B inflam inh 15 and DRD3 antagonist -21.
Screening Cc1ccc(CCNC(=O)c2c[nH]c3ccc(S(=O)(=O)Nc4ccc(C)cc4C)cc3c2=O)cc1 returned DRD3 agonist 2, ClpP mod -6%, TDP1 cell noCPT inconclusive and TDP1 cell CPT inconclusive.

Source: PubChem BioAssay
